Compound activity (PubChem BioAssay)
In the library only some 14% were active in any assay of this set; here they are far more common.
4MU fluor: compounds fluorescent in 4-MU spectral region; compound autofluorescence, 340/450 nm, 4-MU equivalents; hits give high values; max dye-equivalent concentration, M; hit rate 11% among 59,000; AID 589; in the data active means max dye-equivalent concentration above about 10 nM; inconclusive means mostly about 1.1 nM to 9.6 nM
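Compounds in 100 mM Tris, pH 8.0, sat 15 min at room temperature before fluorescence was read at 340 nm excitation/450 nm emission; a per-plate six-point 4-MU standard curve converted signals to dye-equivalent concentration at each compound concentration.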
CRE-bla Fsk: modulators of forskolin-stimulated CRE signaling in CHO cells; CHO CRE-bla reporter (cAMP response element driving beta-lactamase), forskolin EC10, beta-lactamase ratio; Potency, µM (top dose mostly 38.2 µM), for inactives: top-dose activity change, negative = inhibition, usual class: activators; hit rate 2.5% among 71,000; AID 662; active means well fitted activation curve with a large enough effect in the signal ratio, with a control signal flat, not every such curve was filed as active; inconclusive means small, poorly fitted or top-dose-only effect, or effect the other way, or a change in a side signal; the % refers to the signal ratio; further: potency means the concentration at half of the fitted maximal effect; % of control where 0% means no effect
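CRE-bla CHO cells stimulated with EC10 NKH 477 (water-soluble forskolin) and compound titrations, 3 h at 37C; beta-lactamase read with CCF4 after 2 h at room temperature. Activity from 460/530 nm emission ratio, AC50 values for positive or negative modulation.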
A350 fluor: A350 region autofluorescence; Compound autofluorescence, 340/450 nm, Alexa 350 dye-equivalents; hits give high values; max dye-equivalent concentration, M; hit rate 11% among 59,000; AID 590; in the data active means max dye-equivalent concentration above about 10 nM; inconclusive means mostly about 1.1 nM to 9.6 nM
HADH2 inhib: inhibitors of human HADH2 dehydrogenase; Q99714; recombinant HADH2, NADH fluorescence, beta-hydroxybutyryl-CoA; Potency, µM (doses to about 57.1 µM), without a hit: at the highest dose activity change, negative = inhibition, actives largely listed as inhibitors; hit rate 3.4% among 73,000; AID 886; further: potency means the concentration at half of the fitted maximal effect; on the % scale 0 is the no-effect control and ±100 the full control effect; nearly all actives have a fitted effect of over 60% in size
Target sequence (Q99714 whole entry, looked up, one chain of several): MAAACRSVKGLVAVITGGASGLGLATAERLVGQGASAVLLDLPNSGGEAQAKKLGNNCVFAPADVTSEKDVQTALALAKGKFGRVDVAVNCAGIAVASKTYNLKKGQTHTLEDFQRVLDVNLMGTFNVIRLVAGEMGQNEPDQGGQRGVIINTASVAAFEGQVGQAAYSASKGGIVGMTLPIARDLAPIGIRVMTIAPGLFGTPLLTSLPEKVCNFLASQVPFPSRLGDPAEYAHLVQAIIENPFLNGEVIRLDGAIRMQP
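Activity measured as NADH fluorescence gain (360/450 nm), taken as the change between first and last reads of a 4-min kinetic run. Conditions: pH 9.0 Tris buffer, 20 nM E. coli-expressed His-tagged enzyme, 1 mM NAD+, 90 uM beta-hydroxybutyryl-CoA; 15-min compound preincubation.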
HSD17B inhib: HSD17B dehydrogenase inhibition | recombinant HSD17B10, NADH fluorescence kinetic | Potency, µM (series often up to 57.1 µM), inactives show at the highest dose activity change, negative = inhibition, most hits filed as inhibitors | Q99714 | hit rate 7.6% among 75,000 | AID 893;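 further: the protocol describes HADH2 (HSD17B10) and not the HSD17B4 of the title; potency means the concentration at half of the fitted maximal effect; on the % scale 0 is the no-effect control and ±100 the full control effect; nearly all actives have a fitted effect of over 70% in size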
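Activity followed as NADH fluorescence increase (ex 360, em 450 nm) every 30 seconds for 4 min, using final 90 uM beta-hydroxybutyryl CoA and 1 mM NAD+. Recombinant His-tagged enzyme, 20 nM, pH 9.0 Tris buffer, 15 min compound preincubation.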
AID923: qHTS Assay for Allosteric/Competitive Inhibitors of Caspase-1: Spectroscopic Profiling in AFC Spectral Region | compound fluorescence, AFC spectral region (405/520 nm) | Potency, µM (top dose mostly 57.5 µM), inactives show top-dose fluorescence increase, hits mostly activators | hit rate 1.1% among 75,000 | AID 923, 2007; further: potency means the concentration at half of the fitted maximal effect; 0% is about no effect
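Baseline compound fluorescence (AFC region, 405 nm ex/520 nm em) taken from the intercept of kinetic reads with 50 nM caspase-1 and 5 uM Ac-WEHD-AFC; normalized to an on-plate AFC standard curve; compounds titrated up to 57 uM.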
The depositor's hits bear a star; i = inactive; ? = inconclusive; / = no result shown; ! = not confirmed by another sample; [ ] = another dose, or the depositor's remark. Unless noted, the call rests on the fitted dose curve; in most records, active means well fitted curve in the direction sought with a large enough effect; inconclusive means small, poorly fitted or top-dose-only effect, or another doubt; inactive means no such curve, though single readings can be large; an effect the other way counts as inactive or inconclusive.

SMILES	4MU fluor	CRE-bla Fsk	A350 fluor	HADH2 inhib	HSD17B inhib	AID923
Nc1ccccc1C(=O)O	/	-4%	/	40µM*	32µM*	1%
Cc1cc(OCc2nn[nH]n2)c2c3c(c(=O)oc2c1)CCCC3	1.8e-08M*	24%	2.2e-08M*	32µM*	32µM*	-1%
CCOC(=O)N(c1ccccc1)P1(=S)OCCO1	i	?	?	?	?	-2%
C[C@H](CC(C#N)(c1ccccc1)c1ccccc1)N1CCCCC1	i	-1%[7.6 µM]	i	10%[11.4 µM]	13%[11.4 µM]	1%[11.5 µM]
C=C(Cl)CCl	/	-6%	/	-9%	2%	1%
NC1(P(=O)(O)O)CCCCC1	i	-2%[7.6 µM]	i	0%[11.4 µM]	7%[11.4 µM]	0%[11.5 µM]
C=CCOC(=O)c1ccccc1N	/	2%	/	40µM*	32µM*	5%
CN1CC=C2C(C#N)=C(N)C(C#N)(C#N)C(c3ccncc3)C2C1 (centres undefined)	3.5e-07M*	/	4e-07M*	/	/	/
CCC(=Nc1ccc2c(c1)CCC2)c1c(O)n(C)c(=O)n(C)c1=O	2.6e-08M*	36%	1.9e-08M*	?	3%	1%
CC(=O)Nc1ccc(OC(=O)c2ccccc2N)cc1	/	-6%	/	?	?	-1%
CN1CCN(c2ccc3nc(-c4ccc5nc(-c6ccc(O)cc6)[nH]c5c4)[nH]c3c2)CC1	1.7e-08M*	?	1.8e-08M*	-29%[11.4 µM]	3.2µM*	1%[11.5 µM]
CN1C(=O)N(C)C(=O)C2(Cc3cc(N)ccc3N3CCN(c4ccccc4F)CC32)C1=O (centres undefined)	i	?	i	-3%	8%	-1%
CCCOC(=O)c1ccccc1C(=O)OCCC	/	-10%	/	6%	-5%	2%
CN1CC[C@@H]2CN3CCc4cccc(c43)[C@H]2C1	/	-16%	/	-2%	32µM*	-4%
CCCCC/C=C\C/C=C\C/C=C\C/C=C\CCCC(=O)NCC(=O)O	?	-13%	?	?	7.9µM*	0%
C/C=C/C=O	/	-7%	/	-12%	-4%	1%
CN1CCN(c2nccc3c2ncn3C)CC1	i	-6%	i	7%	8%	1%
CC(=O)N1C[C@@H]2C[C@H](C1)c1cccc(=O)n1C2	i	-11%	i	14%	/	/
O=CN1C[C@H]2C[C@@H](C1)c1cccc(=O)n1C2	i	-17%	i	-5%	/	/
NC(N)=NC(=O)c1nc(Cl)c(N)nc1N	6.1e-07M*	?	6.6e-07M*	32µM*!	32µM*	0%
c1ccc(C2CO2)cc1 (centres undefined)	/	-12%	/	-1%	1%	-2%
CCOC(=O)C1CCN(/C=C2/C(=O)NC(=O)N(Cc3ccco3)C2=O)CC1	/	5%	/	16µM*	?	2%
COc1ccc(CC2c3cc(OC)c(OC)cc3CCN2C)cc1OC (centres undefined)	3.8e-08M*	?	3.6e-08M*	-6%	?	4%
C=C(C)[C@@H]1CN[C@H](C(=O)O)[C@H]1CC(=O)O	i	-4%	i	10%	/	/
Cc1cc(OC(=O)c2ccco2)c2c3c(c(=O)oc2c1)CCC3	/	?	/	16%[11.4 µM]	284%	0%
Cc1cc(OCC(=O)OC(C)(C)C)c2c3c(c(=O)oc2c1)CCC3	/	9%	/	2%	25µM*	-2%
Cc1ccc2nc(N3CCN(C)CC3)[nH]c2c1	i	-4%	i	-4%	1%	1%
